Test results taken from PubChem BioAssay AID493000 (Johns Hopkins Ion Channel Center, 2010).
The campaign covered roughly 1,900 compounds. About 390 (21%) were called active. The rule behind the calls is not given here. The list is a sample of the results.

Assay: nonspecific enhancement of M3R calcium signal without RGS4 – HEK293 M3R, non-induced cells, counter-screen for RGS4 inhibitor project, confirmation (AID 493000);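 note: RGS4 induction absent so cells express M3R without RGS4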;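 for activity (percent): higher means more calcium signal and flags a non-specific hit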
Settings: carbachol calcium Fluo-4, at 10 µM, submaximal (EC20) carbachol stimulus; active compounds read high, buffer wells 0%, carbachol control wells 100%
For O=C(COC(=O)c1cccc(Br)c1)Nc1cccc2c1C(=O)c1ccccc1C2=O, the activity (percent) was “inactive”. In the case of O=C(/C=C/c1ccc(Cl)c([N+](=O)[O-])c1)c1cccnc1, the activity (percent) is reported as 43.5% (active). With C1=C(N2CCOCC2)/C(=C/c2nc3ccccc3[nH]2)CC1 the activity (percent) was “inactive”. For C#CCOc1ccc(/C=C2/C(=O)ON=C2C)cc1OCC, the activity (percent) was “inactive”. With C=CCSc1nc2c(c(=O)[nH]1)C(C(C)C)C(C#N)=C(N)O2 (centres undefined) the activity (percent) was 49.5% (active). For c1ccc(C[C@H]2CNCCN2CCC23CC4CC(CC(C4)C2)C3)cc1, the activity (percent) was “inactive”. With O=C(Nc1ccccc1)OCc1cc(-c2ccc(Cl)cc2)on1 the activity (percent) was “inactive”. With Cc1cc(-c2n[nH]c(=S)n2/N=C/C(Br)=C/c2ccccc2)n[nH]1 the activity (percent) was “inactive”. In the case of CNCC(O)c1ccc(O)c(O)c1 (centres undefined), the activity (percent) is reported as “inactive”. For O=C(O)C(c1ccccc1)N1C(=O)/C(=C\c2ccc(-c3cccc(Cl)c3)o2)SC1=S (centres undefined), the activity (percent) was “inactive”. For CCc1nnc(NS(=O)(=O)c2ccc(N=Cc3c(C)[nH]n(-c4ccc(C)cc4)c3=O)cc2)s1, the activity (percent) was “inactive”. With CCn1c(O)c(N=NC2=NC(=O)CS2)c2cc(C)ccc21 the activity (percent) was “inactive”. For O=C(O)c1ccc2c(c1)C(=O)N(c1ccc(/C=C/C(=O)c3ccccc3)cc1)C2=O, the activity (percent) was 32% (active). In the case of Cc1c(NC(=O)c2coc(=O)c(Br)c2)c(=O)n(-c2ccccc2)n1C, the activity (percent) is reported as “inactive”. In the case of COc1cc2c(cc1O)C(SC)=NC(C)(C)C2, the activity (percent) is reported as “inactive”. For Cn1c(-c2ccco2)nc2cc3ccccc3cc21, the activity (percent) was “inactive”. With Cc1ccc(/C=C2\CCn3c2nc2cc(C(=O)O)ccc2c3=O)c(C)c1 the activity (percent) was 33% (active). With CC(C)c1nc(SCC(=O)Nc2cccc(C(=O)O)c2)c2c3c(sc2n1)CCCC3 the activity (percent) was 41.5% (active). For O=C1NC(c2ccc(-c3ccccc3[N+](=O)[O-])o2)C(C(=O)c2ccc(Cl)cc2)C(O)(C(F)(F)F)N1 (centres undefined), the activity (percent) was 38.5% (active). In the case of CCOC(=O)C1=NN(c2ccc(Cl)cc2)/C(=C/C2=NCCc3cc(OC)c(OC)cc32)S1, the activity (percent) is reported as “inactive”. With Brc1ccc(-c2csc(N/N=C/c3cccnc3)n2)cc1 the activity (percent) was “inactive”. For COc1cc(/C=C2/SC(=S)N(Cc3ccccc3)C2=O)cc(OC)c1O, the activity (percent) was “inactive”. With Cc1nc(-c2ccccc2)sc1C(=O)/C=C/c1ccccc1 the activity (percent) was “inactive”. With CCc1ccc2oc(-c3ccc(N)cc3)nc2c1 the activity (percent) was 37.5% (active). With CCC(c1nnnn1Cc1ccco1)N(Cc1cc2cc(OC)ccc2[nH]c1=O)C1CCCCC1 (centres undefined) the activity (percent) was “inactive”. With Cc1nn(C(C)C(=O)N2CCOCC2)c(=O)c2nn(-c3ccccc3)c(C)c12 (centres undefined) the activity (percent) was “inactive”. In the case of COc1ccc2c(c1OC)C(=O)OC2Nc1nc(-c2ccccc2)cs1 (centres undefined), the activity (percent) is reported as “inactive”. For CCc1ccc(C2C(C#N)=C(N)N(N3CCOCC3)C3=C2C(=O)CC(C)(C)C3)s1 (centres undefined), the activity (percent) was “inactive”. With Cc1ccc(S/C(=N\S(=O)(=O)c2ccc(Cl)cc2)c2ccccc2)cc1 the activity (percent) was “inactive”. For COc1ccc(OC)c(S(=O)(=O)N2CCCC(C(=O)N3CCC(C(N)=O)CC3)C2)c1 (centres undefined), the activity (percent) was “inactive”. With COc1ccc(-c2csc(Nc3ccc(O)cc3)n2)cc1 the activity (percent) was “inactive”. With O=C(O)c1ccc2c(=O)n3c(nc2c1)/C(=C/c1ccc(Cl)c([N+](=O)[O-])c1)CC3 the activity (percent) was “inactive”. For CCOC(=O)[C@@H]1[C@H]2COc3ccc(Br)cc3[C@H]2N2C(=O)N(c3ccc(Cl)cc3)C(=O)[C@@]12C, the activity (percent) was “inactive”. With O=[N+]([O-])/C=C/c1ccc2c(ccn2Cc2ccccc2)c1 the activity (percent) was “inactive”. In the case of Cc1noc(NS(=O)(=O)c2ccc(N/C=C/C(=O)c3ccccc3)cc2)c1C, the activity (percent) is reported as “inactive”. With CCOc1ccc(NC(=O)C/C(C)=N/NC(=O)Cc2cccs2)cc1 the activity (percent) was “inactive”. With CC(C)Cc1nc(Nc2ccc(S(=O)(=O)N3CCCC3)cc2)c2nnn(Cc3ccccc3)c2n1 the activity (percent) was “inactive”. With C=CCOc1ccc(/C=C2/C(=O)ON=C2C)cc1OCC the activity (percent) was 32.5% (active). In the case of O=S(=O)(Nc1nccs1)c1ccc2c(c1)OCCO2, the activity (percent) is reported as “inactive”. In the case of Cc1cc(C)nc(S/C=C/C(=O)c2ccccc2)n1, the activity (percent) is reported as “inactive”. For CCOC(=O)C1CCN(C(c2cc3cc(C)cc(C)c3[nH]c2=O)c2nnnn2C2CCCCC2)CC1 (centres undefined), the activity (percent) was “inactive”. In the case of O=[N+]([O-])c1c(NCCO)cc(Sc2nc3ccccc3s2)c2nonc12, the activity (percent) is reported as “inactive”. In the case of Cc1nc(Nc2ccc(S(=O)(=O)N3CCCC3)cc2)c2nnn(Cc3ccccc3)c2n1, the activity (percent) is reported as “inactive”. For Cc1ccc(-c2c3c(=O)n(C)c(=O)n(C)c3cn2-n2cnnc2)cc1, the activity (percent) was “inactive”.
